The values that follow come from PubChem BioAssay AID729 (The Scripps Research Institute Molecular Screening Center, 2007).

Molecules are shown by their SMILES. Screen size: about 97,000 compounds; about 450 (0.46%) were called active. Cut-off read from the data, not from the text of the source: active = activation above about 16%; inactive = the rest. Many of the other results were omitted from the sample, so actives are more common in it than they were.

This assay deals with Sphingosine 1-phosphate receptor 2 (Homo sapiens) (UniProt O95136). The assay is described as follows: S1P2 receptor agonists, primary screen, cell-based (AID 729).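 Note: 0% = vehicle low control and 100% = maximal reference agonist.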 As to conditions: S1P2-expressing cell line, agonist reporter read-out; at 4.5 µM; stronger effect = higher value.
Sequence of Sphingosine 1-phosphate receptor 2 (Homo sapiens) (O95136 whole entry, looked up): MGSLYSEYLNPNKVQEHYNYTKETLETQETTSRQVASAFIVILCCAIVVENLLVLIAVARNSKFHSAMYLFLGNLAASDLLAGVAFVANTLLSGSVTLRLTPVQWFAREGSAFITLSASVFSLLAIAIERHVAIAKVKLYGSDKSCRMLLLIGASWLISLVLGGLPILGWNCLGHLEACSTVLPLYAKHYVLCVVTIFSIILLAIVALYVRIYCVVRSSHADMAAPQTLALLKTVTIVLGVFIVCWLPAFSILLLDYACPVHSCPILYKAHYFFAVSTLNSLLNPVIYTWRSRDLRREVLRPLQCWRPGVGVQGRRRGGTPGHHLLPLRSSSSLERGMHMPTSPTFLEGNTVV
Turning to `Cc1nc2ccccc2cc1O`, the activation was -0.52% (inactive).
The value for `CC(=O)C1=C(C)NC(C)=C(C(C)=O)C1c1cn(-c2ccccc2)nc1-c1cccs1` was -8.95% (inactive); that for `CCOc1nc(NCCN2CCOCC2)nc(Nc2ccc(C)cc2)n1` was -6.53% (inactive); that for `Nc1c(-c2ccc(F)cc2)cnn1C1CCS(=O)(=O)C1` (stereo not given) was -4.76% (inactive).
The value for `Cc1nc(NC(=O)c2cccc(Cl)c2)sc1-c1csc(Nc2cccc(Cl)c2)n1` was -10.8% (inactive).
The value for `Cc1noc(C)c1CSCC(=O)Nc1nc2ccc(Oc3ccccc3)cc2s1` was -9.84% (inactive).
Consider `O=C(Cc1ccccc1)N/N=C/c1ccc(Cl)cc1Cl`, for which the activation is 2.34% (inactive).
The value for `O=C(NC(C(=O)NCCN1CCOCC1)C12CC3CC(CC(C3)C1)C2)C1CCCCC1` (stereo not given) was -4.77% (inactive); that for `Cc1ccc(-n2cc3ccc([N+](=O)[O-])cc3n2)cc1` was -0.28% (inactive); that for `CC1(C)CC(=O)C(C=NCCC2=CCCCC2)=C(O)C1` was -6.14% (inactive).
Turning to `CCCc1nc2oc3c(OCC)ncnc3c2c2c1COC(C)(C)C2`, the activation was -0.19% (inactive).
The value for `COCCNC(=O)Cn1cc(C(=O)c2cccs2)c2ccccc21` was -4.41% (inactive); that for `Cc1cc(C(=O)OCC(=O)Nc2ccc(F)c(F)c2)c(C)o1` was -1.12% (inactive).
`Cc1cc(N=CC2=C(O)CCCC2=O)no1`: the activation was -0.19% (inactive).
The value for `CCn1c(SCC(=O)c2ccc3ccccc3c2)nnc1-c1cccs1` was -3.98% (inactive); that for `Cc1c(Nc2nc3ccccc3nc2NS(=O)(=O)c2cccs2)c(=O)n(-c2ccccc2)n1C` was -4.46% (inactive).
The value for `c1ccc2c(-c3nn4nnnc4c4ccccc34)cccc2c1` was -3.13% (inactive); that for `COC(=O)c1ccccc1Oc1c(F)c(F)nc(N2CCOCC2)c1F` was -3.44% (inactive); that for `CN1C(=O)C(CC(N)=O)N(NC(=O)c2ccc(Cl)cc2)C1=S` (stereo not given) was -7.47% (inactive).
In the case of `O=C1CCCc2nn(-c3ccccc3)nc21` it was -3.05% (inactive); in that of `O=C1/C(=C/c2cccs2)CCc2ccccc21`, -5.98% (inactive).
`C=CCn1c(N)c(C(=O)OCC(C)C)c2nc3ccccc3nc21`: the activation is -4.83% (inactive).
In the case of `CCOc1ccccc1N(CC(=O)Nc1ccccc1C(=O)OC)S(C)(=O)=O` it was -7.41% (inactive); in that of `CSc1ccccc1-c1nnc(-c2ccc(Cl)cc2)o1`, -1.63% (inactive); in that of `CCCCCOC(=O)C1=C(C)Nc2nnnn2C1c1ccc(OC)c(OC)c1OC` (stereo not given), -4.69% (inactive).
In the case of `CC(C)c1ccc(NC(=O)CCN2C(=O)c3ccc([N+](=O)[O-])cc3C2=O)cc1` it was -2.71% (inactive).
For the molecule `O=C(/C=C/c1ccc(Cl)cc1Cl)NCc1ccco1`, the activation was -1.23% (inactive).
In the case of `COc1ccc(N2CCN(C(=O)CCc3nc(-c4ccc(C)cc4)no3)CC2)cc1` it was -1.72% (inactive); in that of `Cc1ccc(S(=O)(=O)Nc2nc(C)cc(-n3nc(C)cc3C)n2)cc1`, -3.06% (inactive).
For the molecule `COC(=O)c1cc2nc(-c3ccccc3)cc(C(F)(F)F)n2n1`, the activation is -1.4% (inactive).
In the case of `CCCCNC(=O)CCNC(=O)c1ccc(C(C)(C)C)cc1` it was -3.72% (inactive); in that of `Cc1nnc(SC(C)C(=O)Nc2ccc(S(=O)(=O)NC3CCCCC3)cc2)s1` (stereo not given), -4.5% (inactive); in that of `CCCCNC(=O)C1CCCN(S(=O)(=O)c2ccc(S(=O)(=O)NCC(C)C)cc2)C1` (stereo not given), -2.41% (inactive).
The value for `CSCCC(NC(=O)COc1ccccc1)C(=O)OCC(=O)c1cc2ccccc2o1` (stereo not given) was 0.32% (inactive); that for `CC(C)C(=O)Nc1nnc(Sc2ccc(N(C)C)cc2)s1` was -5.86% (inactive).
In the case of `CC1(C)Cc2c(C#N)c(SCc3nc4ccccc4[nH]3)nc(N3CCOCC3)c2CO1` it was 31% (active).
Turning to `CCn1cc(C(=O)NCc2ccc3c(c2)OCO3)c2cc(OC)c(OC)cc2c1=O`, the activation was 14.1% (inactive).
The value for `CCc1nc(Nc2ccc3nccnc3c2)c2oc3ccccc3c2n1` was 46.5% (active).
For `COc1ccc2c(c1OC)C(=O)N(c1ncn[nH]1)C2`, the activation is 16.5% (active).
As for `C/C(=N\NS(=O)(=O)c1cccc([N+](=O)[O-])c1)c1cc2ccccc2o1`, the activation is -4.08% (inactive).
In the case of `O=C(NC1CCCCC1)c1cc([N+](=O)[O-])ccc1N1CCOCC1` it was -3.96% (inactive); in that of `COc1ccc(/C=N/Nc2nc3ccccc3o2)cc1OC`, 1.35% (inactive); in that of `CCCNC(=O)c1c(N)n(-c2ccc(S(N)(=O)=O)cc2)c2nc3ccccc3nc12`, 25.6% (active).
Consider `OCCNc1nc2ccccc2n1-c1ncnc2sc3c(c12)CCC3`, for which the activation was 17.8% (active).
The value for `Fc1ccc(CNc2nc3ccccc3n3nnnc23)cc1` was -7.16% (inactive).
For the molecule `CCOc1ccccc1NC(=O)c1cccnc1`, the activation was -2.14% (inactive).
As to `CN1CCN(C(=O)Cn2c(C(F)(F)F)nc3ccccc32)CC1`, the activation was -7.46% (inactive).
The value for `Cc1ccccc1CSCCNC(=O)c1ccc(Cl)c(S(=O)(=O)N2CCOCC2)c1` was -6.39% (inactive); that for `Cc1ccc(-n2c(SCC(=O)Nc3ccc4c(c3)OCO4)nnc2-c2ccccn2)cc1` was -1.29% (inactive).
`O=C(CO/N=C/c1ccccc1O)NNC(=O)c1ccccc1Cl`: the activation is -5.77% (inactive).
Take `COc1ccc(CCNC(=O)CN(c2ccccc2)S(C)(=O)=O)cc1OC`: the activation is -5.51% (inactive).
`CO/N=C/c1ccc(N2CCN(C(=O)c3cccc(Cl)c3)CC2)c([N+](=O)[O-])c1`: the activation was -3.08% (inactive).
On to `COc1ccc(-n2nnnc2SCC(=O)Nc2ccccc2)cc1`, for which the activation is -5.85% (inactive).
Consider `COc1cccc(-c2cc(C(=O)N/N=C/c3ccc(OC)c(COC(C)=O)c3)c3ccccc3n2)c1`, for which the activation was -4% (inactive).
Turning to `CCCc1nc2sc3c(c2c(=O)n1NC(=O)CCCl)CCCC3`, the activation is -7.02% (inactive).
The value for `N#C/C(=C/c1ccc(Cl)cc1)NC(=O)c1ccccc1` was -4.04% (inactive); that for `Cc1nc(Cl)c2oc3ccccc3c2n1` was 1.01% (inactive); that for `COc1ccc2c(c1OC)C(=O)c1ccccc1C2=O` was -4.98% (inactive).
In the case of `COCCOC(=O)C1=C(C)Nc2nc(C)nn2C1c1ccccc1` (stereo not given) it was 0.76% (inactive); in that of `Cc1nn(C)cc1C(=O)NNC(=S)Nc1ccc(Cl)cc1`, -6.95% (inactive).
